Screening results from PubChem.
GASC-1 inh – inhibitors of GASC-1 histone demethylase, primary screen, biochemical, fluorescence, DELFIA europium; GST-JMJD2C(1-420) H3K9me3 demethylation; inhibition, % at 2.35 µM; 330,000 tested, 0.069% active;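 active means more than half of a compound's replicate wells show inhibition beyond 50%, single wells judged on their own value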;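 further: signal counts dimethyl H3K9 product captured on neutravidin plate; 0% = median of DMSO wells and 100% = 0.3 times that DMSO median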
HDAC3 inhib – HDAC3 deacetylase inhibitors, primary screen, biochemical, fluorescence, cell-free homogeneous; Histone deacetylase 3 (Homo sapiens), O15379; recombinant HDAC3, fluorogenic peptide/trypsin coupled; 320,000 tested, 0.15% active; inhibition, % at 8.3 µM; in the data active means inhibition above about 26%, passing the limit was not always enough
Target sequence (O15379 whole entry, looked up): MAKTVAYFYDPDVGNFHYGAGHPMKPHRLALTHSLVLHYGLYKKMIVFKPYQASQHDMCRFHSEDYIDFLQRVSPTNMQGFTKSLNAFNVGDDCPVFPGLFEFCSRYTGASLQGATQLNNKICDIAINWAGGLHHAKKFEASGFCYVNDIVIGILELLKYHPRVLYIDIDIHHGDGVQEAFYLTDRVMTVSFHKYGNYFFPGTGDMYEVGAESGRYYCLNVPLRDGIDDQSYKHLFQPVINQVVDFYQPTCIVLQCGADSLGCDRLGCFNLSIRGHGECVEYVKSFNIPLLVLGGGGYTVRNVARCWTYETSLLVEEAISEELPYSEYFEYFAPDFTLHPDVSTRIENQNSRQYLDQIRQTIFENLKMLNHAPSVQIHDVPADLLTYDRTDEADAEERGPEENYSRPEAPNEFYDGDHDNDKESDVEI
SUMO Mot1 rescue – yeast Mot1-301 growth rescue at high temperature, primary screen, SUMOylation pathway inhibitor project, S. cerevisiae, ATP luminescence, 38.5C. S. cerevisiae Mot1-301 growth rescue; percent above DMSO median, 100 means doubled. growth rescue, % at 18.8 µM. 320,000 tested, 1% active. AID 2716, 2010;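 active means every valid replicate shows activation above 250% relative to neutral control wells; inactive means the rest, any valid replicate at or below 250%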;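 further: OY570 slx delta 5 strain wells were the positive control but not used for scaling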
p-CIP stab down – p/CIP-EGFP fusion destabilizers, primary screen, fluorescence, F442A cells; AID 1984, 2009; decrease of EGFP signal, % at 10 µM; 290,000 tested, 0.01% active; 16 h;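 active means EGFP signal decrease of at least 30% at 10 µM or well 3 SD below plate mean, unless failing retest; inactive means the rest, including hits failing retest or dose response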
PvdQ inh – P. aeruginosa PvdQ acylase inhibitors, primary screen, biochemical, fluorescence, plate reader and imaging, single point; purified PvdQ acylase; inhibition, % at 10 µM; 340,000 tested, 0.063% active; AID 488965, 2010; in the data active means inhibition above about 30%, passing the limit was not always enough;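 further: 0% = vehicle neutral wells and 100% = reference inhibitor wells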
PHOSPHO1 inh – PubChem AID 1565; Phosphoethanolamine/phosphocholine phosphatase (Homo sapiens), Q8TCT1; recombinant PHOSPHO1, absorbance phosphatase assay; inhibition, % at 13.3 µM; 290,000 tested, 1.1% active; in the data active means inhibition above about 60%
Yeast Mot1 SUMO – growth restoration of Mot1-301 yeast on galactose, dose response, SUMO pathway inhibitor project, whole organism, S. cerevisiae, ATP luminescence, cherry-picked samples. shares compounds with SUMO Mot1 rescue. S. cerevisiae Mot1-301 galactose growth, 24 h; -100 = growth of slx-deleted rescue strain. growth activity, percent, % at 42 µM. 2,300 tested, under 10 active;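 active means Signal drops as the depositor expects, and the fitted half-maximal dose is no more than ten times the top valid tested dose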;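 further: more negative values mean stronger growth rescue toward the control strain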
Numbers without * were called inactive; ? = inconclusive; · = no result given; + = active, no number; [ ] = remark or other dose. In the library only some 2.2% were active in any assay of this set; here they are far more common.

SMILES | GASC-1 inh | HDAC3 inhib | SUMO Mot1 rescue | p-CIP stab down | PvdQ inh | PHOSPHO1 inh | Yeast Mot1 SUMO
CC1(C)Oc2ccc3ccc(=O)oc3c2/C(=C/Nc2ccc(O)cc2)C1=O | -3 | -8 | 984* | 4 | 7 | 6 | 0
Cc1nnc(SCC(=O)N2CCN(S(=O)(=O)c3ccccc3)CC2)[nH]c1=O | -19 | 7 | 268 | 1 | -15 | -14 | ·
C#CCCCCCCC#CCN(C)C | -1 | 4 | 1 | -12 | 11 | -10 | ·
O=C(CSc1ncnc2nc[nH]c12)Nc1ccccc1C(F)(F)F | 4 | 0 | 727* | 1 | -8 | 79* | 0
O=C(/C=C/c1cccc([N+](=O)[O-])c1)NCCSCc1ccc(Cl)cc1Cl | -4 | 2 | 368* | 5 | -7 | 3 | 0
Cc1ccc(-c2nnc(SCC(=O)NC3CC3)n2N)cc1 | 21 | -2 | 0 | -3 | -8 | 35 | ·
COCCCNC(=O)c1cc2cc([N+](=O)[O-])cc(OC)c2oc1=O | 3 | 1 | 406* | 14 | -11 | 28 | 1
Oc1cccc(/C=N/N2CCN(c3ccccn3)CC2)c1 | 5 | · | 547* | 1 | -4 | 16 | 0[21 µM]
O=C(CSc1ccc2nnc(-c3cccnc3)n2n1)Nc1ccccc1 | 2 | 6 | 21 | 0 | 6 | 13 | ·
O=C(CN1CCN(C(=O)c2ccccc2)CC1)Nc1ncc(Br)cc1Br | -5 | 8 | + | -5 | 9 | -14 | 0
COc1cccc(CN(C)C(=O)C2CCC(=O)N(Cc3cccc(F)c3)C2)c1 (stereo not drawn) | -25 | 11 | 722* | 2 | -1 | -34 | -1
CCOC(=O)N1CCN(C(=O)c2ccc(CS(=O)(=O)c3c(Cl)cccc3Cl)o2)CC1 | -1 | 3 | 603* | 11 | 5 | 26 | 0
O=C(CSc1n[nH]c(-c2ccccc2F)n1)Nc1cc(F)ccc1F | -3 | 4 | 3 | · | -29 | · | ·
O=C(CN1CCN(Cc2ccc(Cl)cc2)CC1)N/N=C/c1ccncc1 | 6 | -3 | 374* | -16 | 6 | -9 | 0
CCn1nnc(NC(=O)C(c2ccccc2)c2ccccc2)n1 | 13 | 4 | -17 | 1 | 8 | 41 | ·
O=C(COC(=O)/C=C/c1ccc(S(=O)(=O)N2CCOCC2)cc1)NCc1ccc2c(c1)OCO2 | -12 | -5 | 1 | -1 | -10 | 12 | ·
CC(C)C[C@@H](CO)N1CCN(Cc2cccnc2)CCC1=O | 0 | -7 | 621* | 2 | 1 | 10 | 0
CC1CCN(CCCCOc2cccc(Br)c2)CC1 | 8 | 0 | 373* | 3 | -1 | 0 | 0
CS(=O)(=O)c1ccc(Cl)c(NC(=O)c2ccc3ccccc3c2)c1 | 0 | -12 | + | -1 | -7 | 2 | 0
N[C@@H](Cc1ccc(F)cc1)C(=O)O | · | · | · | · | -15 | · | ·
O=S(=O)(c1ccc(S(=O)(=O)N2CCCC2)cc1)N1CCCCC1 | 12 | -3 | 683* | 2 | · | 31 | 0
CCCCC(O)(CCCC)C(=O)NN(C(=O)OC)c1ccc(C)cc1 | 7 | -4 | 446* | 8 | -1 | 20 | 0
CC(=O)Nc1ccc(S(=O)(=O)NC2(c3ccccc3)C(=O)N(C)C(=O)N(C)C2=O)cc1 | · | · | · | · | -15 | · | ·
CC(CN1CCCCC1)C(=O)NNC(=O)C12CC3CC(CC(C3)C1)C2 (stereo not drawn) | 20 | 3 | 0 | -8 | 5 | 28 | ·
O=C(CN1CCN(Cc2ccc3c(c2)OCO3)CC1)Nc1ccc2[nH]c(=O)[nH]c2c1 | -2 | -5 | 1 | · | -3 | · | ·
SMILES | GASC-1 inh | HDAC3 inhib | SUMO Mot1 rescue | p-CIP stab down | PvdQ inh | PHOSPHO1 inh | Yeast Mot1 SUMO
Cc1ccc(S(=O)(=O)N2c3ccccc3CC2C)cc1 (stereo not drawn) | -1 | 3 | 68 | 3 | 13 | 4 | ·
COC(=O)c1cccc(NC(=O)CSc2nnc(C)o2)c1 | 0 | 11 | 74 | -4 | -14 | 30 | ·
CC(Nc1nc(-c2cccc(Br)c2)cs1)c1nc2cc(Cl)c(N3CCCCC3)cc2n1CCOCCO (stereo not drawn) | -13 | ? | 6 | -3 | -6 | -24 | ·
C=CCn1c(=O)/c(=C\c2ccccn2)s/c1=C(/C#N)C(=O)NCC1CCCO1 (stereo not drawn) | -8 | -1 | -4 | 0 | -13 | -79 | ·
C[C@H]1CCC2[C@](C)(CO)[C@@H](O)CC[C@]2(C)[C@@]12CCC(CO)(CCO)O2 (stereo partly drawn) | 98 | 3 | -5 | -5 | -9 | 7 | ·
COc1ccccc1CNC(=O)C1CCC(=O)N1C(C)C (stereo not drawn) | -10 | -3 | 595* | -3 | -3 | 34 | 0
COc1ccccc1Nc1nc(-c2sc(NC(=O)c3ccc([N+](=O)[O-])cc3)nc2C)cs1 | 14 | 4 | 356 | -13 | · | -113 | ·
COc1ccc(C2C(C(=O)Nc3cc(OC)c(OC)c(OC)c3)c3ccccc3C(=O)N2C)cc1 (stereo not drawn) | 13 | 6 | 465* | -34 | -14 | -11 | 0
O=C(COC(=O)c1cccc(Br)c1)Nc1ccc2[nH]c(=O)[nH]c2c1 | 54 | 1 | 510* | · | 0 | · | 0
COc1ccccc1NC(=O)CSc1nnc(CCC(=O)Nc2ccccc2F)n1C | -3 | -4 | · | -8 | 9 | 13 | ·
Cc1cc(Cl)ccc1N(CC(=O)NCc1ccc2c(c1)OCO2)S(C)(=O)=O | 6 | ? | 1 | -3 | 3 | 37 | ·
CC(=O)Nc1cccc(C(=O)OCC(=O)NCc2ccc(F)cc2)c1 | 2 | -1 | 453* | 8 | -4 | -5 | 0
Cc1ccnc2nc(C(=O)OCC(=O)Nc3ccc4c(c3)OCCO4)nn12 | -2 | 0 | 0 | · | -11 | · | ·
CNC(=O)Nc1cc(NC(=O)NC)cc(C(F)(F)F)c1 | 2 | -10 | 586* | -6 | -15 | 25 | 0
CN(C)S(=O)(=O)N1CCC(Oc2ccc(C(=O)N3C[C@@H]4CCC[C@H]3C4)cc2)CC1 | -5 | 1 | 0 | -23 | -5 | -1 | ·
CCOC(=O)c1c(-c2ccc(C)s2)csc1N | -2 | -1 | 98 | -5 | -12 | -92 | ·
Cc1cc(O)c(/C=N/Nc2cccc(Cl)c2)c(=O)o1 | 6 | · | 416* | 5 | -19 | 101* | 0
